# IL1B secr inh: inhibitors of inflammasome signaling (IL-1 beta secretion) | THP-1 LPS/ATP IL-1B secretion, AlphaLISA, 16 h; hits give low values | AID 743279 | activity change, % at 57.5 µM | hit rate 4.7% among 360,000; in the data active = activity change below about -50%; inconclusive = mostly about -30% to -49%
#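 Secreted IL-1B measured by AlphaLISA bead assay after 16 h compound exposure of THP-1 cells; compounds (final up to 57.5 uM) added 1 h before LPS (250 ng/mL) and ATP (1.25 mM) stimulation; lower signal means less secretion.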
# ELG1 repair inh: blocks ELG1-dependent DNA repair in HEK293T cells | AID 504467 | HEK293T ELG1-luciferase reporter, luminescence, 16 h; DNA damage induced by 5-fluorouridine | hit rate 2.3% among 330,000 | Potency, µM (titrated, usually from 46.1 µM), for the others: at the highest dose activity change, negative = inhibition, hits mostly inhibitors; also: potency is read from the fitted curve at half-maximal effect; nearly all actives have a fitted effect of over 55% in size
#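 Luminescence from the luciferase reporter, measured 30 min after ONE-Glo reagent at room temperature, was the read-out. Beforehand, 2,000 cells per well were exposed for 16 hr at 37 °C to 5-fluorouridine together with compound or vehicle.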
# TDP1 cell CPT: DT40-hTDP1 cell growth loss with CPT. chicken DT40 Tdp1-/-;hTDP1 cells + 20 nM CPT, ATP luminescence, 48 h. Potency, µM (series often up to 46.2 µM), for the others: top-dose activity change, negative = growth inhibition, actives largely listed as inhibitors. hit rate 12% among 420,000. AID 686979; also: potency is read from the fitted curve at half-maximal effect; nearly all actives have a fitted effect of over 55% in size
#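 Chicken DT40 Tdp1-/- cells stably complemented with human TDP1 were seeded at 400 cells/well in medium containing 20 nM camptothecin, exposed to pin-transferred compounds, and grown at 37 °C for at least 48 hr. Viability was read as ATP luminescence.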
# HT1080 IDH1KD tx: HT-1080 IDH1 knockdown cell toxicity (counter line) | HT-1080 IDH1 knockdown viability, ATP luminescence, 48 h | hit rate 2% among 360,000 | Potency, µM (series often up to 46.1 µM), without a hit: top-dose activity, negative = toxicity, hits mostly cytotoxic;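 also: potency is read from the fitted curve at half-maximal effect; 0% = DMSO wells and -100% = cell-free medium wells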
#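 IDH1KD HT-1080 cells, 750/well, RPMI + 5% FBS; compound pinned after 2 h settling; 48 h, 37 °C; CellTiter-Glo luminescence; % activity normalised to DMSO and no-cell wells; curves fitted, classed by r2 and efficacy.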
# TDP1 cell noCPT: qHTS for Inhibitors of human tyrosyl-DNA phosphodiesterase 1 (TDP1): qHTS in cells in absence of CPT; DT40 Tdp1-/- hTDP1 cells, no CPT, ATP luminescence, 48 h; hit rate 15% among 420,000; Potency, µM (series often up to 46.2 µM), without a hit: top-dose activity change, negative = growth inhibition, actives largely listed as inhibitors; also: potency is read from the fitted curve at half-maximal effect; nearly all actives have a fitted effect of over 55% in size
#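 Luminescent ATP content (CellTiter-Glo) served as the growth readout. Knockout chicken DT40 cells expressing human TDP1 were exposed to compounds without camptothecin for a minimum 48 hr at 37 °C.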
# HT1080NT lethal: kills 2HG-producing HT-1080-NT fibrosarcoma cells. Potency, µM (highest dose often 46.1 µM), for inactives: top-dose activity, negative = less viability, hits mostly cytotoxic. hit rate 1.6% among 360,000. AID 686970. HT-1080-NT fibrosarcoma viability, CellTiter-Glo ATP luminescence, 48 h;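 also: NT is the 2HG producing partner of a matched IDH1 knockdown line; potency is read from the fitted curve at half-maximal effect; 0% = DMSO-treated cells and -100% = media-only wells without cells; nearly all actives have a fitted effect of over 55% in size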
#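 Compounds were tested in concentration-response format on HT-1080-NT cells for 48 hours at 37 degrees C. Cell viability came from CellTiter-Glo luminescence; curves were classified by r2, response magnitude and activity.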
# * = called active by the depositor; i = inactive; ? = inconclusive; nt = not tested or not shown; [ ] = remark or other dose. Compounds with a hit are over-represented: about 19% of the library has one in this group of screens. Unless noted, calls follow the shape of the dose curve; as a rule, active = well fitted curve in the direction sought with a large enough effect; inconclusive = small, poorly fitted or top-dose-only effect, or another doubt; inactive = no such curve, though single readings can be large; an effect the other way counts as inactive or inconclusive. Unless noted, % is scaled to controls: 0 for no effect and ±100 for the full control effect.
SMILES,IL1B secr inh,ELG1 repair inh,TDP1 cell CPT,HT1080 IDH1KD tx,TDP1 cell noCPT,HT1080NT lethal
CN1C(=O)C(C)(C)c2cc(S(=O)(=O)NCC3CCC(C(=O)NCc4ccccc4)CC3)ccc21 (stereo not drawn),-11.5,3.8%,?,-8.0%,16.4µM*,-3.2%
c1ccc2cc(OCc3nc4ccccc4[nH]3)ccc2c1,?,?,?,1.5%[9.24 µM],?,?
COC(=O)c1ccc(NC(=O)CC2C(=O)N(c3cccc(F)c3)C(=O)N2CC(C)C)cc1 (stereo not drawn),nt,nt,20.6µM*,nt,13µM*,nt
CCCCn1c(N)c(N(CC)C(=O)c2ccc([N+](=O)[O-])c(C)c2)c(=O)[nH]c1=O,-1.6,4.4%,-1.2%,11.6%,-6.8%,11.4%
CC1Cc2ccccc2N1C(=O)c1ccc(F)c(S(=O)(=O)N2CCOCC2)c1 (stereo not drawn),20.0,?,?,-0.7%,?,-0.3%
O=C1CC(c2ccco2)CC(O)=C1C=Nc1ccccc1-c1ccccc1 (stereo not drawn),-29.4,2.6%,18.4µM*,-15.9%,?,-22.3%
O=[N+]([O-])c1ccc(O)c(/C=N/NC2=NS(=O)(=O)c3ccccc32)c1,-10.6,?,4.11µM*,18.3%,0.517µM*,-6.7%
COc1ccccc1CC(=O)Nc1ccc(-c2noc(COc3cccc(C)c3C)n2)cc1,-8.5,?,18.4µM*,-6.4%,13µM*,1.0%
Cc1ccc(NC(=S)N(C)C(c2ccccc2)c2ccccc2)cc1C,-1.5,13µM*,?,-1.4%,23.1µM*,?
COc1ccc(OC)c(CCNC(=O)CCCn2c(=O)c3cccn3c3ccc(F)cc32)c1,nt,nt,18.4µM*,nt,9.2µM*,nt
CN(C(=O)CCCN1C(=O)c2ccccc2C1=O)C1CCCCC1,18.1,?,2.1%,18.5%,-0.2%,19.6%
COc1ccc2c(=O)cc(C(F)(F)C(F)(F)F)oc2c1,16.8,4.5%,-0.7%,5.7%,-0.3%,3.8%
Cc1ccccc1S(=O)(=O)NCC1CCCO1 (stereo not drawn),1.4,?,10.9%,12.1%,-5.2%,3.7%
COc1cc(C(=O)N[C@H](C(=O)NC2CCCCCC2)C(C)C)cc(OC)c1OC,25.1,11.8%,-8.8%,-2.5%,-25.1%,2.4%
COc1ccc(CN(C)C(=O)c2ccccc2Sc2ccccc2C#N)c(OC)c1,?,-13.2%,23.1µM*,-14.7%,23.1µM*,-6.4%
CCC1=NN(C(=O)CCc2ccc3c(c2)OCO3)C(O)(C(F)(F)F)C1 (stereo not drawn),16.8,5.4%,-2.3%,1.9%,-7.7%,2.8%
COc1cccc(/C=N/n2c(C)nc3ccccc32)c1OC,-13.1,?,?,0.7%,?,1.1%
CCOc1ccc(S(=O)(=O)n2nc(C)c(S(=O)(=O)N3CCCCCC3)c2C)cc1,nt,nt,-15.6%,nt,-15.0%,nt
CC(=O)N1CCOc2cc(S(=O)(=O)NCc3ccccc3Cl)c(C)cc21,nt,nt,2.9%,nt,-15.0%,nt
CCOC(=O)N1CCc2c(sc3c2c(=O)n(Cc2ccccc2)c(=O)n3Cc2cccc(Cl)c2)C1,nt,nt,10.3µM*,nt,20.6µM*,nt
COc1cc(C)c(CN2CCN(S(=O)(=O)c3ccc(Cl)s3)CC2)cc1OC,-11.7,-29.1%,?,-1.2%,?,-9.0%
CC(C)(C)C1CCc2c(sc(NC(=O)Cn3nnc(-c4ccccc4Cl)n3)c2C#N)C1 (stereo not drawn),nt,nt,-9.3%,nt,-17.4%,nt
COc1cc(NC(=O)c2cc(-c3cc(F)ccc3OC(C)C)n[nH]2)cc(OC)c1OC,?,nt,?,?,16.4µM*,?
COc1ccc(NCC(=O)N/N=C(\C)c2cc3ccccc3o2)cc1,-54.8*,-11.2%,?,-10.7%,?,-8.7%
Cc1noc(NS(=O)(=O)c2ccc(NC(=O)CSc3nnc4c(n3)[nH]c3ccccc34)cc2)c1C,12.5,-5.4%,-7.2%,13.9%,-21.2%,1.3%
COc1ccc2oc(-c3ccco3)cc(=O)c2c1,-61.8*,?,?,-1.4%,?,-1.9%
